Drawing on PubChem BioAssay AID2102 (Southern Research Specialized Biocontainment Screening …, 2009), this text covers outcome for 34 compounds.

Out of some 1,100 compounds screened, about 210 (19%) were called active. How the calls were made is not given here. The list is a sample of the results. Measured potencies and affinities stand elsewhere.

This test is described as follows: cell viability loss from selected hits – cytotoxicity control for SV40 T antigen inhibitor project, dose response (AID 2102).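 Further: cells exposed to compounds for 72 hours.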 Conditions: Host cell viability cytotoxicity counter-screen; series mostly up to 50 µM.
Regarding `COc1cc(SC)ccc1C(=O)N1CCN(Cc2ccccc2)CC1`, the outcome was inactive. With `COc1cc(SC)ccc1C(=O)N1CCN(c2ccc(O)cc2)CC1` the entry was “inactive”; with `Cc1ccc(C)c(S(=O)(=O)Nc2ccc(O)cc2)c1`, “inactive”. With `Oc1ccc2c(c1)oc1cc(O)ccc12` the entry was “inactive”. With `O=c1oc2cc(O)ccc2c2ccccc12` the entry was “inactive”; with `OC1CCN(C(=S)Nc2ccc(Nc3ccccc3)cc2)CC1`, “inactive”; with `OCCNc1nc(Nc2ccc(O)cc2)nc2ccccc12`, “inactive”. Turning to `CN1CCN(c2nc(Nc3ccc(O)cc3)nc3ccccc23)CC1`, the result was inactive. Take `Cc1ccc2oc(=O)c(/C=C(\O)C(C)(C)C)nc2c1`: the call was inactive. Under `COc1cc2c(cc1NC(=S)Nc1ccccc1C)oc1ccccc12` stands “inactive”. With `COc1ccc(N2CCN(C(=O)NC3CC(=O)N(c4ccc(OC)cc4)C3)CC2)cc1` (centres undefined) the entry was “inactive”; with `CNC(=S)N1CCN(c2ccc(OC)cc2)CC1`, “inactive”. With `COc1ccc(CNC(=S)N/N=C/c2ccc(O)c(OC)c2)cc1` the entry was “inactive”; with `COc1ccc(NC2CCCN(C(=O)c3ccc(OC)o3)C2)cc1` (centres undefined), “inactive”. For the compound `COc1cc(/C=N/NC(=O)CC#N)cc(Br)c1O`, the result was inactive.

Take `COc1ccc(N2C(=O)CC(Sc3n[nH]c(-c4cccc(C)c4)n3)C2=O)cc1` (centres undefined): the call was inactive.

With `CC1=C(C#N)c2nc(N)c(C#N)c(C)c2/C1=C\c1ccc(-c2ccccc2C(=O)O)o1`, the outcome was inactive. With `COc1cc(/C=C2\N=C3CCCCCN3C2=O)ccc1O` the entry was “inactive”; with `O=c1/c(=C\c2cc([N+](=O)[O-])cc([N+](=O)[O-])c2O)sc2nc3ccccc3n12`, “inactive”; with `O=C1C=C(Nc2ccc(O)cc2)CC(c2ccco2)C1` (centres undefined), “inactive”. Under `O=C(O)/C=C/c1ccc(O)cc1` stands “inactive”. With `COc1cc(-c2nc(=S)[nH][nH]2)cc(OC)c1OC` the entry was “inactive”; with `C=CCn1c(CNc2ccccc2)nnc1SCC(=O)N/N=C/c1ccc(O)cc1O`, “inactive”; with `O=C(N/N=C/c1ccc(O)cc1)c1csc2ccccc12`, “inactive”. Take `CCCn1c(=O)c2ccccc2n2c(=S)[nH]nc12`: the outcome was inactive.

For the compound `CNC(=S)Nc1ccc(Nc2ccccc2)cc1`, the result was inactive. With `NC(=O)Nc1ccc(Nc2ccccc2)cc1` the entry was “inactive”; with `O=[N+]([O-])c1cccc(S(=O)(=O)N/N=C/c2ccc(O)cc2)c1`, “inactive”; with `O=C(CN1C(=O)/C(=C/c2ccco2)SC1=S)Nc1ccc(C(=O)O)c(O)c1`, “inactive”.

For `COc1cc2c(cc1OC)C[N+](C)(C)CC2`, the compound was classed as inactive. Turning to `COc1cc(/C=N/Nc2nncn2/N=C/c2ccc(O)c(OC)c2)ccc1O`, the call was inactive. With `N#CC1=C(N)NC(=S)C(C(N)=O)C1c1ccccc1F` (centres undefined) the entry was “inactive”. With `CCOc1cc(N2CCOCC2)c(OCC)cc1NC(C)C(=O)N1CCC(C)CC1` (centres undefined) the entry was “inactive”; with `CCNC(=S)Nc1cc(OCC)c(N2CCOCC2)cc1OCC`, “inactive”.
